Compound activity: PubChem BioAssay, National Center for Advancing Translational Sciences (NCATS)
An excerpt weighted towards active compounds, which were near 21% of everything screened.
IL1B secr inh: qHTS for Inhibitors of Inflammasome Signaling: IL-1-beta AlphaLISA Primary Screen | 360,000 compounds, 4.7% hits | AID 743279, 2014 | activity change, % at 57.5 µM | THP-1 LPS/ATP IL-1B secretion, AlphaLISA, 16 h; active compounds read low; in the data active means activity change below about -50%; inconclusive means mostly about -30% to -49%
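Secreted IL-1B measured by AlphaLISA bead assay after 16 h compound exposure of THP-1 cells; compounds (final up to 57.5 uM) added 1 h before LPS (250 ng/mL) and ATP (1.25 mM) stimulation; lower signal means less secretion.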
ClpP mod: qHTS Assay for Activators of ClpP. ATP-dependent Clp protease proteolytic subunit (Bacillus subtilis (strain 168)), P80244. purified B. subtilis ClpP, FRET peptide cleavage, 20 min. Potency, µM (doses to about 57.5 µM). 340,000 compounds, 1.9% hits. AID 651965, 2013; active means well fitted falling curve with a large enough effect; inconclusive means small, poorly fitted or top-dose-only effect; inactive means no such curve, though single readings can be large or run the other way; further: the source files actives as falling curves though it sought activators and does not explain the sign; nearly all actives have a fitted effect of over 65% in size
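Purified B. subtilis ClpP, 10 microg/mL final in Tris/HCl pH8 with KCl, BSA, glycerol and Tween-20, cleaved an Abz/nitrotyrosine-quenched decapeptide. Fluorescence (ex 320, em 430) was read at 0 and 20 min at room temperature. Delta was normalized to 5.8 microM ADEP and DMSO/no-enzyme controls.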
DRD3 antagonist: qHTS of D3 Dopamine Receptor Antagonist: qHTS. D3R cells, DiscoveRx beta-arrestin luminescence, antagonist mode; active compounds read low. max response, negative = inhibition, %. 360,000 compounds, 2.5% hits. AID 652054, 2013; in the data active means max response below about -50%; inconclusive means no clear call, values can overlap the other calls
Target sequence (P35462 whole entry, looked up): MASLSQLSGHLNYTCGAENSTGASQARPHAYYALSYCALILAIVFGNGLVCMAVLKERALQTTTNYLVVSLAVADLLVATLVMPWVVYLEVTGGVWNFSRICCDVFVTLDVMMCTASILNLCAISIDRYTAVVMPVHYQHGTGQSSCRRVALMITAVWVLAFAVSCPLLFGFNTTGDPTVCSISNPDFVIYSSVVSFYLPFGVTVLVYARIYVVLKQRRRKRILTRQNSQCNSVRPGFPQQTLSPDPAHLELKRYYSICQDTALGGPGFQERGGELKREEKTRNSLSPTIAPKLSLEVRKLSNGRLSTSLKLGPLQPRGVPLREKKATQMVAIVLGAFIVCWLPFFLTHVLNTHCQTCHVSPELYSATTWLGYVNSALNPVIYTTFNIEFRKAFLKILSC
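Cells plated overnight at 1500 cells/well, then exposed to library compounds with dopamine controls for 90 minutes at 37 degrees C. DiscoveRx reagent added for 30–60 minutes at room temperature; luminescence read, quantitative HTS format.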
DT40 TDP1 CPT: qHTS for Inhibitors of human tyrosyl-DNA phosphodiesterase 1 (TDP1): qHTS in cells in presence of CPT; chicken DT40 Tdp1-/-;hTDP1 cells + 20 nM CPT, ATP luminescence, 48 h; AID 686979, 2013; Potency, µM (titrated, usually from 46.2 µM), most hits filed as inhibitors; 420,000 compounds, 12% hits; further: nearly all actives have a fitted effect of over 55% in size
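Chicken DT40 Tdp1-/- cells complemented with human TDP1, 400 cells/well, exposed to compounds plus 20 nM camptothecin for at least 48 h at 37 C; viability read as ATP content by CellTiter-Glo luminescence.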
TDP1 cell noCPT: qHTS for Inhibitors of human tyrosyl-DNA phosphodiesterase 1 (TDP1): qHTS in cells in absence of CPT | DT40 Tdp1-/- hTDP1 cells, no CPT, ATP luminescence, 48 h | Potency, µM (titrated, usually from 46.2 µM), actives largely listed as inhibitors | 420,000 compounds, 15% hits; further: nearly all actives have a fitted effect of over 55% in size
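A cellular qHTS used chicken DT40 cells lacking endogenous Tdp1 but carrying stably transfected human TDP1. Compounds were applied without camptothecin, and cell growth kinetics were judged by ATP-dependent luminescence after ≥48 hr.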
D3 ag: qHTS of D3 Dopamine Receptor Agonist: qHTS; D(3) dopamine receptor (Homo sapiens), P35462; D3R DiscoveRx beta-arrestin cells, luminescence, 90 min; max activation, %; 410,000 compounds, 0.58% hits; AID 652048, 2013; in the data active means max activation above about 30%
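Agonist-mode cell screen: cells plated at 1500/well and incubated overnight at 37 °C, then exposed to library compounds for 90 min at 37 °C. Detection reagent was added for 30–60 min at room temperature, and luminescence was read.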
Of the large screens only hits and unclear results are named; the others gave an inactive call. Unless noted, the call rests on the fitted dose curve; in most records, active means well fitted inhibition curve with a large enough effect; inconclusive means small, poorly fitted or top-dose-only effect; inactive means flat fitted curve, though single readings scatter.

COc1ccc(C(=O)OCC2CN2c2cccc([N+](=O)[O-])c2)cc1 (stereo unspecified)	DT40 TDP1 CPT inconclusive
COC(=O)C1=C(c2ccc(F)cc2OCc2ccccc2)C[C@@H]2CC[C@H]1N2C(=O)NCCc1ccc(F)cc1	IL1B secr inh inconclusive, DT40 TDP1 CPT inconclusive, TDP1 cell noCPT 21µM
CN1C[C@@H](NS(=O)(=O)N(C)C)C[C@@H]2c3cccc4c3c(cn4C)C[C@H]21	TDP1 cell noCPT inconclusive (no result: IL1B secr inh, ClpP mod, DRD3 antagonist)
COC(C)C(O)(C(=O)OC1=CCN2CC[C@H](O)[C@H]12)C(C)C (stereo partly specified)	DT40 TDP1 CPT 11µM, TDP1 cell noCPT 21µM (no result: IL1B secr inh, ClpP mod, DRD3 antagonist, D3 ag)
COc1cccc(C2CCN(C)C2)c1 (stereo unspecified)	TDP1 cell noCPT inconclusive
COc1ccc(CN2CCc3nc(N4CCN(c5ccc(F)cc5)CC4)ncc3C2)c(OC)c1OC	DT40 TDP1 CPT 5.8µM, TDP1 cell noCPT 4.6µM (no result: IL1B secr inh, DRD3 antagonist)
O=[N+]([O-])c1ccc(N2CCCC2)c2ccncc12	DT40 TDP1 CPT inconclusive, TDP1 cell noCPT 21µM
O=C(NCCc1ccccc1)c1ccc2nccnc2c1	DT40 TDP1 CPT inconclusive (no result: ClpP mod)
O=P(OC1CCCCC1)(OC1CCCCC1)C(O)c1c(Cl)cccc1Cl (stereo unspecified)	DT40 TDP1 CPT inconclusive, TDP1 cell noCPT inconclusive
CCCCn1c(=O)c(C(=O)Nc2cccc(C)c2)c(O)c2ccccc21	DT40 TDP1 CPT 5.8µM, TDP1 cell noCPT 4.6µM
CCCNC(=O)N1[C@H]2CC[C@@H]1C(C(=O)OC)=C(c1cc3ccccc3o1)C2	DT40 TDP1 CPT 16µM, TDP1 cell noCPT 16µM
CN1CCC2=C[C@@H](O)[C@@H]3OC(=O)c4cc5c(cc4C3C21)OCO5 (stereo partly specified)	none (no result: IL1B secr inh, ClpP mod, DRD3 antagonist, D3 ag)
COc1c(C)cc(C(=O)C2CCCN(Cc3cccc(C)n3)C2)cc1C (stereo unspecified)	DT40 TDP1 CPT inconclusive, TDP1 cell noCPT 21µM
S=P(N1CCOCC1)(N1CC1)N1CC1	DT40 TDP1 CPT 5.2µM, TDP1 cell noCPT 6.5µM, D3 ag 34 (no result: ClpP mod)
Cc1ccc(-c2noc(=O)n2CC(=O)Nc2ccc(S(=O)(=O)NC3CC3)cc2)cc1	DT40 TDP1 CPT inconclusive, TDP1 cell noCPT inconclusive
COc1ccc(Cc2c(O)[nH]c(=O)[nH]c2=O)c(OC)c1	none (no result: ClpP mod)
CCCCCn1c(=O)c(C(=O)Nc2ncccc2C)c(O)c2ccccc21	DT40 TDP1 CPT inconclusive, TDP1 cell noCPT inconclusive (no result: ClpP mod)
COCCCNC(=S)NCCCNc1nc2cc(C)cc(C)c2cc1C#N	IL1B secr inh inconclusive, DT40 TDP1 CPT inconclusive, TDP1 cell noCPT inconclusive (no result: ClpP mod)
COC(=O)C1=C(c2ccc(F)cc2OCc2ccccc2)C[C@@H]2CC[C@H]1N2C(=O)NCCOc1ccc(OC)cc1	IL1B secr inh inconclusive, DT40 TDP1 CPT inconclusive, TDP1 cell noCPT 16µM
C[C@H]1CN([C@@H](C)CO)C(=O)CCCn2nncc2CO[C@H]1CN(C)C(=O)Oc1ccc2ccccc2c1	DT40 TDP1 CPT 16µM, TDP1 cell noCPT 9.2µM
O=c1[nH]c(=O)n(Cl)c(=O)n1Cl	none (no result: IL1B secr inh, ClpP mod, DRD3 antagonist)
Cc1cccc(CC(c2cccc(C)c2)N(C)C)c1 (stereo unspecified)	none (no result: ClpP mod)
CC1CC(C)CN(S(=O)(=O)c2ccc3c(c2)oc(=O)n3CC(=O)NCc2cccnc2)C1 (stereo unspecified)	DT40 TDP1 CPT inconclusive, TDP1 cell noCPT inconclusive
CC[C@@H](C(=O)O)[C@@H]1O[C@@H]([C@@H](C)[C@H](O)[C@H](C)C(=O)[C@H](CC)[C@H]2O[C@]3(C=C[C@@H](O)[C@]4(CC[C@@](C)([C@H]5CC[C@](O)(CC)[C@H](C)O5)O4)O3)[C@H](C)C[C@@H]2C)[C@@H](C)C[C@@H]1C	DT40 TDP1 CPT 0.47µM, TDP1 cell noCPT 0.27µM, D3 ag 54 (no result: IL1B secr inh, ClpP mod, DRD3 antagonist)
CCN(c1cccc(C)c1)S(=O)(=O)c1ccc2c(c1)oc(=O)n2C	TDP1 cell noCPT inconclusive
CN1CCN(c2ccc([N+](=O)[O-])cc2Cl)CC1	TDP1 cell noCPT inconclusive (no result: ClpP mod)
COC(=O)C1=C(c2ccc(F)cc2OCc2ccccc2)C[C@@H]2CC[C@H]1N2C(=O)NCc1cccc(C(F)(F)F)c1	IL1B secr inh -59, DT40 TDP1 CPT inconclusive, TDP1 cell noCPT 18µM
